Data as given in PubChem BioAssay AID720597 (Broad Institute, 2013).
Results with a measured potency or affinity are listed apart. Active and inactive are the calls of the source.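 Rule for the calls: active = fitted half-maximal dose no more than twice the top valid tested dose, for compounds that lower signal; inconclusive = fit invalid, or curve flat with activity between -70 and -30; inactive = potency past limit, curve flat within ±30, or signal increasing.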

Molecular target: NAD-dependent protein deacylase sirtuin-5, mitochondrial (Homo sapiens) (UniProt Q9NXA8)
Assay: SIRT5 deacylase inhibitors, dose response, biochemical, fluorescence imaging, cherry-pick, set 6 (AID 720597);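 note: lower AMC signal can also come from blocking the trypsin step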
Conditions: Purified SirT5, succinyl-peptide-AMC/trypsin fluorescence; series mostly up to 15 µM

NAD-dependent protein deacylase sirtuin-5, mitochondrial (Homo sapiens), sequence (Q9NXA8 whole entry, looked up): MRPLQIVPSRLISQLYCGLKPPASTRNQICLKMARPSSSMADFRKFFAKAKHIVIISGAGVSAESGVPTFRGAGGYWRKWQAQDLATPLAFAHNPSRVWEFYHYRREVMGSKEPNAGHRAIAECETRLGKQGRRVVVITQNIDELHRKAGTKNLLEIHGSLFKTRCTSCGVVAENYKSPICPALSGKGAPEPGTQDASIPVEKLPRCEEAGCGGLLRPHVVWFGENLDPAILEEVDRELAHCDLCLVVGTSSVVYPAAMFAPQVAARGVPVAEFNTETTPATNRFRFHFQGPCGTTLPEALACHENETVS

Row | Structure (SMILES) | outcome
1 | CC(C)NC(=O)Nc1ccc2c(c1)C(=O)N([C@H](C)CO)C[C@H](C)[C@H](CN(C)C(=O)Cc1ccccc1)OCCCC[C@H](C)O2 | inactive
2 | COc1ccc(S(=O)(=O)N(C)C[C@H]2Oc3cc(C#CC4CC4)ccc3S(=O)(=O)N([C@@H](C)CO)C[C@H]2C)cc1 | inactive
3 | Cc1ccc(S(=O)(=O)Nc2ccc3c(c2)C(=O)N([C@H](C)CO)C[C@H](C)[C@@H](CN(C)Cc2ccc(Cl)c(Cl)c2)OCCCC[C@H](C)O3)cc1 | inactive
4 | COc1ccc(S(=O)(=O)N(C)C[C@H]2OCCCC[C@H](C)Oc3ccc(NS(=O)(=O)c4ccc(C)cc4)cc3C(=O)N([C@@H](C)CO)C[C@H]2C)cc1 | inactive
5 | O=C(c1ccc2c(c1)OCO2)N1CC(=O)N2[C@H](CO)[C@H](c3ccc(C#CCC4CCCC4)cc3)[C@@H]2C1 | inactive
6 | C[C@@H]1CN([C@@H](C)CO)C(=O)Cc2cc(NS(=O)(=O)c3ccc(Cl)cc3)ccc2O[C@@H]1CN(C)CC1CCCCC1 | inactive
7 | CCCC#Cc1ccc2c(c1)O[C@H](CN(C)C(=O)Nc1ccccc1F)[C@@H](C)CN([C@H](C)CO)S2(=O)=O | inactive
8 | COc1ccc(NC(=O)Nc2ccc3c(c2)C(=O)N([C@@H](C)CO)C[C@@H](C)[C@@H](CN(C)Cc2ccncc2)O3)cc1 | inactive
9 | C[C@H](CO)N1C[C@H](C)[C@@H](CN(C)Cc2ccc(Cl)c(Cl)c2)Oc2ccc(NC(=O)CCCCCC(=O)Nc3ccccc3N)cc2CC1=O | inactive
10 | COc1ccc(S(=O)(=O)Nc2ccc3c(c2)C(=O)N([C@H](C)CO)C[C@H](C)[C@@H](CN(C)Cc2ccc(C(F)(F)F)cc2)OCCCC[C@H](C)O3)cc1 | inactive
11 | COc1ccc(S(=O)(=O)N(C)C[C@@H]2OCCCC[C@H](C)Oc3ccc(NS(=O)(=O)c4ccc(C)cc4)cc3C(=O)N([C@@H](C)CO)C[C@@H]2C)cc1 | inactive
12 | C[C@@H]1CN([C@H](C)CO)C(=O)c2cc(NS(=O)(=O)c3ccc(Cl)cc3)ccc2O[C@@H](C)CCCCO[C@H]1CN(C)C(=O)Nc1ccc(C(F)(F)F)cc1 | inactive
13 | Cc1ccc(S(=O)(=O)N(C)C[C@H]2OCCCC[C@@H](C)Oc3ccc(NS(=O)(=O)c4ccccc4)cc3C(=O)N([C@@H](C)CO)C[C@@H]2C)cc1 | inactive
14 | COc1cccc(-c2ccc3c(c2)[C@H]2[C@H](CCN2C(=O)c2ccccc2F)[C@H](CO)N3C)c1 | inactive
15 | C[C@H]1CN([C@@H](C)CO)S(=O)(=O)c2ccc(C3=CCCCC3)cc2O[C@@H]1CN(C)S(=O)(=O)c1ccc(F)cc1 | inactive
16 | C[C@H](CO)N1C[C@H](C)[C@@H](CN(C)CC2CCCCC2)Oc2c(NC(=O)CCCCCC(=O)Nc3ccccc3N)cccc2C1=O | inactive
17 | O=C(CCN1CCCCC1)N[C@H]1CC[C@H](CC(=O)N2CCC(Cc3ccccc3)CC2)O[C@H]1CO | inactive
18 | CCCC#Cc1ccc([C@H]2[C@@H](CO)N3CCCCN(S(=O)(=O)Cc4ccccc4)C[C@H]23)cc1 | inactive
19 | C[C@@H]1CN([C@@H](C)CO)C(=O)c2cccc(NC(=O)c3ccc(-c4nccs4)cc3)c2O[C@@H]1CN(C)Cc1ccc(C(F)(F)F)cc1 | inactive
20 | O=C(CN1CCOCC1)N1CC[C@H]2[C@H](CO)Nc3ccc(-c4ccc(F)cc4)cc3[C@H]21 | inactive

Row | Structure (SMILES) | outcome
21 | O=S(=O)(c1ccc(F)cc1)N1CCCCN2[C@H](CO)[C@H](c3ccc(-c4ccccc4F)cc3)[C@@H]2C1 | inactive
22 | C[C@H](CO)N1C[C@H](C)[C@H](CN(C)Cc2ccc(Oc3ccccc3)cc2)Oc2ccc(NC(=O)CCCCCC(=O)Nc3ccccc3N)cc2CC1=O | inactive
23 | Cc1ccc(S(=O)(=O)N[C@H]2CC[C@@H](CCn3cc(C(C)C)nn3)O[C@H]2CO)cc1 | inactive
24 | Cc1ccccc1S(=O)(=O)N(C)C[C@H]1OCc2ccccc2-c2c(n(C)c3ccccc23)C(=O)N([C@@H](C)CO)C[C@@H]1C | inactive
25 | COc1cccc(NC(=O)N2CC(=O)N3[C@H](C2)[C@H](c2ccc(C#CCC4CCCC4)cc2)[C@@H]3CO)c1 | inactive
26 | C[C@@H]1CN([C@@H](C)CO)C(=O)c2cc(-c3cccc(F)c3)cnc2O[C@H]1CN(C)C(=O)Nc1cc(F)ccc1F | inactive
27 | C[C@H]1CN([C@@H](C)CO)C(=O)c2cccc(NC(=O)c3ccncc3)c2O[C@@H]1CN(C)S(C)(=O)=O | inactive
28 | COc1cccc(NC(=O)N2CC(=O)N3[C@H](C2)[C@@H](c2ccc(C#CCC4CCCC4)cc2)[C@@H]3CO)c1 | inactive
29 | C[C@H]1CN([C@@H](C)CO)C(=O)c2c(c3ccccc3n2C)-c2ccccc2CO[C@@H]1CN(C)Cc1cccc2c1OCCCO2 | inactive
30 | C[C@H](CO)N1C[C@H](C)[C@H](CN(C)Cc2cccc(F)c2)Oc2ncc(C#C[C@@H](C)O)cc2C1=O | inactive
31 | O=C(NCC[C@H]1CC[C@@H](NS(=O)(=O)c2cccc(F)c2)[C@H](CO)O1)C1CCOCC1 | inactive
32 | CCCC(=O)Nc1ccc2c(c1)OC[C@@H](C)N(Cc1ccccc1)C[C@H](C)[C@H](OC)CN(C)C2=O | inactive
33 | C[C@H]1CN([C@@H](C)CO)C(=O)c2cc(C#Cc3cccc(F)c3)cnc2O[C@@H]1CN(C)CC1CCCC1 | inactive
34 | COc1ccc(S(=O)(=O)N(C)C[C@H]2OCCCC[C@@H](C)Oc3ccc(NS(=O)(=O)c4ccc(F)cc4)cc3C(=O)N([C@@H](C)CO)C[C@@H]2C)cc1 | inactive
35 | O=C(NCC[C@H]1CC[C@@H](NS(=O)(=O)c2cccc(F)c2)[C@@H](CO)O1)C1CCOCC1 | inactive
36 | O=C(C[C@H]1C[C@@H]2c3cc(NC(=O)Nc4ccc(C(F)(F)F)cc4)ccc3O[C@@H]2[C@@H](CO)O1)NCc1ccc2c(c1)OCO2 | inactive
37 | CCCC(=O)Nc1ccc2c(c1)OC[C@@H](C)N(Cc1ccccc1OC)C[C@@H](C)[C@H](OC)CN(C)C2=O | inactive
38 | C[C@@H]1CN([C@@H](C)CO)S(=O)(=O)c2ccc(C#CC(C)(C)O)cc2O[C@H]1CN(C)Cc1ccc(F)cc1 | inactive
39 | COc1cccc(NC(=O)N(C)C[C@@H]2Oc3cc(C#Cc4ccccc4)ccc3S(=O)(=O)N([C@H](C)CO)C[C@H]2C)c1 | inactive
